Experimental data published in the supplement of paper PMC10849652.
Targets with a hit are over-represented here; the source holds about 8,800 in all. About 0.5% of all pairs of compound and target were hits. A number with no mark means an inactive call.

Experiments:
Assay in all cases: log2 fold change, soluble protein after heating vs DMSO (PISA); higher = thermal stabilisation; K562 lysate, 10 uM; active = over 0.2 and 3.5 SD of the protein, either way, in both replicates (recomputed)
[1] = compound: NCC(=O)Nc1ccc(-n2nc(C(F)(F)F)cc2-c2ccc3c(ccc4ccccc43)c2)cc1
Method in brief: (§1)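 Quantification was by TMTpro 16plex LC-MS/MS with equalised channel sums, applied to the supernatant after 21,000xg for 90 min. Samples were crude K562 extract at 1 mg/mL protein in PBS pH 7.4 with 1 mM MgCl2, treated with 10 μM compound for 30 min, heated for 3 min across 48°C-58°C, pooled and brought to 0.5% NP-40 at 4°C. Values are log-two fold changes in thermal stability relative to solvent controls, from duplicates.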

vorinostat = compound: O=C(CCCCCCC(=O)Nc1ccccc1)NO [vorinostat]
Method in brief: as §1

silmitasertib = compound: O=C(O)c1ccc2c(c1)nc(Nc1cccc(Cl)c1)c1ccncc12 [silmitasertib]
Method in brief: as §1

[2] = compound: O=C1NC(=O)C(c2cnc3ccccn23)=C1c1cn2c3c(cc(F)cc13)CN(C(=O)N1CCCCC1)CC2
Method in brief: as §1

entospletinib = compound: c1cn2cc(-c3ccc4cn[nH]c4c3)nc(Nc3ccc(N4CCOCC4)cc3)c2n1 [entospletinib]
Method in brief: as §1

UniProt Q9BXW6, sequence (Q9BXW6 whole entry, looked up): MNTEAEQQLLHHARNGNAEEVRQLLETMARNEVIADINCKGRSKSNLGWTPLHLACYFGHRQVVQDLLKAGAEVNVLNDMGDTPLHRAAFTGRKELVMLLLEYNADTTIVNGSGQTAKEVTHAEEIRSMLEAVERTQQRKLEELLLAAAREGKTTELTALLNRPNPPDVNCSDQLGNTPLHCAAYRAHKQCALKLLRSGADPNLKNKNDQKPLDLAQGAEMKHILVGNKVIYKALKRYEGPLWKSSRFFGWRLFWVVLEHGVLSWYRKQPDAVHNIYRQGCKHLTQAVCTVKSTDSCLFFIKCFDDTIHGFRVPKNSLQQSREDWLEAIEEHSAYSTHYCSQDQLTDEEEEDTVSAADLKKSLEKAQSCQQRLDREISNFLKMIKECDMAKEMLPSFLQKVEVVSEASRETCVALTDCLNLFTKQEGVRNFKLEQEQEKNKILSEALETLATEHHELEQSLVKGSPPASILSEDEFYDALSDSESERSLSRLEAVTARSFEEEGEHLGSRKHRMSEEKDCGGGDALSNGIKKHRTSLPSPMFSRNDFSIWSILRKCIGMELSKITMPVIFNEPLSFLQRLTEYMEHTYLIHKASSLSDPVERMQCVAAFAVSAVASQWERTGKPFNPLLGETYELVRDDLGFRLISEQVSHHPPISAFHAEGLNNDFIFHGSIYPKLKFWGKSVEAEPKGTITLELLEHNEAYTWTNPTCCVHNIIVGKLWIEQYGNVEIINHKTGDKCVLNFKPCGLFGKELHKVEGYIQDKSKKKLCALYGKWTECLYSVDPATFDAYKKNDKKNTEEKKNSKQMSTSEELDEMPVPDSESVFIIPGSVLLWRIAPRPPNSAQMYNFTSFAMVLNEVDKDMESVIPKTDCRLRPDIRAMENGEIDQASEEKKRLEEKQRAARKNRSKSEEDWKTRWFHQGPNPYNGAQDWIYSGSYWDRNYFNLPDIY
UniProt Q9UK39, sequence (Q9UK39 whole entry, looked up): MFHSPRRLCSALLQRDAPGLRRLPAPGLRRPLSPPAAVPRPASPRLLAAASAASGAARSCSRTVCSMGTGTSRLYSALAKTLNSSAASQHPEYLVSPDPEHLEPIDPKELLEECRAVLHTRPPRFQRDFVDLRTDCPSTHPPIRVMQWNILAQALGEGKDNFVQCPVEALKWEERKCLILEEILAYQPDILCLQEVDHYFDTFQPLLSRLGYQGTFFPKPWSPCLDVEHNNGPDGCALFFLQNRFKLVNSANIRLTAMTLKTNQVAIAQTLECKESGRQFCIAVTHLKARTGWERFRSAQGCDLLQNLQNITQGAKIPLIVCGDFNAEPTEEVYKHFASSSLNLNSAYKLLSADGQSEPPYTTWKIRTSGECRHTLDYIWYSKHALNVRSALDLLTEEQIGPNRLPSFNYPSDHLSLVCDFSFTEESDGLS
UniProt Q15746, sequence (Q15746 whole entry, looked up): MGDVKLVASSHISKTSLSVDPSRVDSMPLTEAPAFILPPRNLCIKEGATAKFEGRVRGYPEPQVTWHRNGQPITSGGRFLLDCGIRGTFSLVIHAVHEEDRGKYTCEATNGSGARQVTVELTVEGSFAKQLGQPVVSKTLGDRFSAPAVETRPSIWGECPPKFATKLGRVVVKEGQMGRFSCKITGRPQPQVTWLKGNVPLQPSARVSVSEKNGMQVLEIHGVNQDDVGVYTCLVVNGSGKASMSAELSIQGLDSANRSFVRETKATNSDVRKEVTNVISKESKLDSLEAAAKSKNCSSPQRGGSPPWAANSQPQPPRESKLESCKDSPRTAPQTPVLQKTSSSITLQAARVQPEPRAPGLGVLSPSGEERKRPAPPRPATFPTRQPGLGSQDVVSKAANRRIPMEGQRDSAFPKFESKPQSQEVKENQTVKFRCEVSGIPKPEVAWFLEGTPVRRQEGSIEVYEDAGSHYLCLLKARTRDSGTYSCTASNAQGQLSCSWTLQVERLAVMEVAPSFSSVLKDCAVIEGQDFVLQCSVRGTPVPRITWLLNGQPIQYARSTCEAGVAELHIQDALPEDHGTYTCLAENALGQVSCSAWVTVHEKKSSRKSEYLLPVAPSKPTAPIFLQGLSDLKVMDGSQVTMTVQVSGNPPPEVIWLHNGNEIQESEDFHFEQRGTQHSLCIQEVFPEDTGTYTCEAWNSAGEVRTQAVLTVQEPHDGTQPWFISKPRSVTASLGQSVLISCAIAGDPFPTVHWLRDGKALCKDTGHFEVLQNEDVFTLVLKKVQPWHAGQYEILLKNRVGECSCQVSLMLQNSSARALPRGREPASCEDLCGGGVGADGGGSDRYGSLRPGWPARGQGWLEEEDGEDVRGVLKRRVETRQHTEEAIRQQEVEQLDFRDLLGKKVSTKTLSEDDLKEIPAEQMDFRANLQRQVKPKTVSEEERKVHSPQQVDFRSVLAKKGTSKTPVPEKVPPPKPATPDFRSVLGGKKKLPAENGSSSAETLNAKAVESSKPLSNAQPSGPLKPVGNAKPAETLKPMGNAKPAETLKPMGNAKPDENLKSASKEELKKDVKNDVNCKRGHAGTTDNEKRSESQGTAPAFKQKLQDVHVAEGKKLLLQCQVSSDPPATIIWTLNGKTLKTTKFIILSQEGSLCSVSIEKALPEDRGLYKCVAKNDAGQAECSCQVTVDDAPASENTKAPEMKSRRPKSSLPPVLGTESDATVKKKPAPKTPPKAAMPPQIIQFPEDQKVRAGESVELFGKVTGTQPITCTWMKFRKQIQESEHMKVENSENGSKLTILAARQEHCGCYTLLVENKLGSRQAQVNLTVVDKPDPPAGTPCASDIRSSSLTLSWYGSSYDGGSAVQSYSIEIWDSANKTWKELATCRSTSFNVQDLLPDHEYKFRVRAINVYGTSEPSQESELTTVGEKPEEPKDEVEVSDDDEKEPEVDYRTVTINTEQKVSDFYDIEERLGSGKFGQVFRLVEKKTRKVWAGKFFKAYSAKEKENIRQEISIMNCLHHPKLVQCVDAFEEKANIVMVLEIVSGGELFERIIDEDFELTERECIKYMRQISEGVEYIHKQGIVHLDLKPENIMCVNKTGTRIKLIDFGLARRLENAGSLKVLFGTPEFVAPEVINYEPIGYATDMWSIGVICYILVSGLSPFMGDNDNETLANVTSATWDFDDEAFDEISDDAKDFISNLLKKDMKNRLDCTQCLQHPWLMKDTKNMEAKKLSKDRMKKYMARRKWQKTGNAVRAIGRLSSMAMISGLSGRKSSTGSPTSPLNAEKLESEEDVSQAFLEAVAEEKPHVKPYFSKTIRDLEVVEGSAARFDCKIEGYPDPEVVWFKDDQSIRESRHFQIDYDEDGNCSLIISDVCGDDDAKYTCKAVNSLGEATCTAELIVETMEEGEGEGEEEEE
UniProt P04150, sequence (P04150 whole entry, looked up): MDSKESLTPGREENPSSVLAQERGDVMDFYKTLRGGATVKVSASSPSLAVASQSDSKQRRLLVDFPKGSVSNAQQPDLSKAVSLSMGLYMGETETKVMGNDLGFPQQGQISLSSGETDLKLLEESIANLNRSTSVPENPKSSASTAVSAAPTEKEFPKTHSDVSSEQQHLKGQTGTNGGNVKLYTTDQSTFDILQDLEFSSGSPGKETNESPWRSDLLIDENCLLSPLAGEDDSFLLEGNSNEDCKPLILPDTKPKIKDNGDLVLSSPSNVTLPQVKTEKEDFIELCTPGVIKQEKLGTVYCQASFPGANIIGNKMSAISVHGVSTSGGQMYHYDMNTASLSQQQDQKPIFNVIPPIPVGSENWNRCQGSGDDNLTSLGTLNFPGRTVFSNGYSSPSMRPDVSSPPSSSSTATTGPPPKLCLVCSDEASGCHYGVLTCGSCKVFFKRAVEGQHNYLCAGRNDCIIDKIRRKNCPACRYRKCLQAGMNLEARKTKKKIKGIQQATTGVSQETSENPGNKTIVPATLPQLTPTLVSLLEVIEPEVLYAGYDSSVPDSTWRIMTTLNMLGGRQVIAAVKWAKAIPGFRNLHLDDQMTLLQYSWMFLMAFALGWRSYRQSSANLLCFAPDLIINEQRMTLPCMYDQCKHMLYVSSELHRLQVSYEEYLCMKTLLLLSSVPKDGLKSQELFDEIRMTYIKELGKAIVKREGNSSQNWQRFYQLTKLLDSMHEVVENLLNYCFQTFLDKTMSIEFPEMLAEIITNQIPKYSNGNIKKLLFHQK
UniProt P40261, sequence (P40261 whole entry, looked up): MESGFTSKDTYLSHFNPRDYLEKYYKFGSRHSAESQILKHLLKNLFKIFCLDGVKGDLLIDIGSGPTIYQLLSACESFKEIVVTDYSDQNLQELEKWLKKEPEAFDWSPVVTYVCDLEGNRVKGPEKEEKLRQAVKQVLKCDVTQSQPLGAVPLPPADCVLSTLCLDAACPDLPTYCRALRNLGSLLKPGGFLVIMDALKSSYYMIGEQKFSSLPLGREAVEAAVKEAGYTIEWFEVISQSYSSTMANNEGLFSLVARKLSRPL
UniProt Q8IXH7, sequence (Q8IXH7 whole entry, looked up): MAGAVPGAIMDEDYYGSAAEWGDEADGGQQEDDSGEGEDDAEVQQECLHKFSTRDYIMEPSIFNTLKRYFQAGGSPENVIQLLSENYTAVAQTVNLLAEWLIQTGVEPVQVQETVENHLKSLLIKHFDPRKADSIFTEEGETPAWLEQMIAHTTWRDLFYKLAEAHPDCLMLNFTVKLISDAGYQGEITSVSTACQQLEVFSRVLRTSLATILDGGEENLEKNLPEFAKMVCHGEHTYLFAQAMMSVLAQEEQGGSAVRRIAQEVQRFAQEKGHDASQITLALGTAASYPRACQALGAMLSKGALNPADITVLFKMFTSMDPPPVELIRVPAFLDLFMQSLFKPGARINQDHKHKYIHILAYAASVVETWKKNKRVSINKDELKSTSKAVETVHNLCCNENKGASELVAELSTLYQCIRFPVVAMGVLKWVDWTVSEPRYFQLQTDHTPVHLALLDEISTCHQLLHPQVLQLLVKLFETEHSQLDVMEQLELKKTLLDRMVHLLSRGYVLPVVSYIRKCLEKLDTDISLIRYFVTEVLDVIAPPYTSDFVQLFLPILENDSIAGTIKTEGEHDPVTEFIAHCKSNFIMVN
UniProt O00483, sequence (O00483 whole entry, looked up): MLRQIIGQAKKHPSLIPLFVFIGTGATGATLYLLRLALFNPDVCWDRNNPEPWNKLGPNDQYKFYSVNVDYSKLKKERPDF

Target | log2 fold change [1] | log2 fold change (vorinostat) | log2 fold change (silmitasertib) | log2 fold change [2] | log2 fold change (entospletinib)
OLA1 (UniProt Q9NTK5) | 0.03 | -0.31 (active) | 0.041 | 0.004 | 0.043
NUSAP1 (UniProt Q9BXS6) | 0.01 | 0.101 | -0.036 | -0.003 | -0.001
NFKBIE (UniProt O00221) | -0.08 | 0.005 | 0.114 | -0.017 | -0.036
PARD3B (UniProt Q8TEW8) |  | -0.585 (active) | -0.209 |  | 
NDUFA4 (UniProt O00483) | -0.041 | -0.017 | -0.004 | 0.01 | -0.029
MTA2 (UniProt O94776) | 0.034 | -0.352 (active) | 0.02 | 0.006 | 0.021
N6AMT1 (UniProt Q9Y5N5) | -0.043 | 0.076 | -0.025 | -0.007 | -0.011
NPLOC4 (UniProt I3L3I1) |  |  |  | 0.253 | -0.146
ORC1 (UniProt Q13415) |  |  |  |  | -0.047
NFAT5 isoform 4 (UniProt O94916) |  |  |  | -0.062 | 
NR3C1 isoform 3 (UniProt P04150) | -0.124 |  | 0.05 | 0.046 | -0.064
MYH6 (UniProt P13533) |  | 0.209 | -0.053 | 0.188 | 0.102
OSBPL1A (UniProt Q9BXW6) |  | 0.128 | -0.19 | -0.14 | 
NELFCD (UniProt Q8IXH7) | 0.023 | -0.322 (active) | 0.049 | -0.005 | 0.032
NNMT (UniProt P40261) | 0.014 | -0.104 | 0.014 | 0.03 | -0.004
N4BP2 (UniProt Q86UW6) | -0.075 | -0.369 (active) | -0.004 | -0.001 | -0.029
MYLK (UniProt Q15746) | -0.312 |  |  | -0.294 | -0.096
NUP93 (UniProt Q8N1F7) | -0.011 | -0.242 (active) | 0.067 | 0.015 | 0.022
PBK (UniProt Q96KB5) | -0.029 | -0.269 (active) | 0.013 | -0.021 | 0.035
NOCT (UniProt Q9UK39) |  | -0.886 (active) | 0.004 | -0.036 | -0.301
NFATC4 isoform 2 (UniProt Q14934) | 0.207 |  |  | 0.076 | 0.019
NRIP1 (UniProt P48552) |  | 0.274 | 0 | 0.06 | 
P2RY1 (UniProt P47900) |  | 0.04 | 0.13 |  | -0.064
PANK2 (UniProt Q9BZ23) | 0 |  |  | -0.012 | -0.023
NUB1 isoform 2 (UniProt Q9Y5A7) |  |  |  | -0.068 | 
ORC5 (UniProt O43913) | 0.023 | -0.377 (active) | 0.072 | 0.011 | 0.066
